We go through seven compounds from PubChem BioAssay (NCATS).

The target of assay [1] is Lysosomal acid glucosylceramidase (Homo sapiens) (UniProt P04062). Briefly: Glucocerebrosidase-p2 (AID 348; in the data active = potency below about 10 µM; note: potency is the fitted concentration of half-maximal effect). As to conditions: purified GBA, blue fluorogenic substrate, 40 min. The essentials: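 Normal human glucocerebrosidase (0.2 nM) with blue fluorogenic substrate (80 uM final) in citrate/phosphate pH 5.9 with 10mM sodium taurocholate, 0.01% tween-20; 40 min RT, NaOH/glycine stop; fluorescence Ex 365/Em 440; AC50 from a titration from 0.6 nM upwards.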

The nature of assay [2]: AP1 Signaling Pathway (AID 357). Note: % is set by controls: 0 for no effect and ±100 for the full control effect. The settings on record: ME-180 AP-1-bla reporter, EGF-induced, beta-lactamase ratio, 5 h; at 7.69 µM (top of the series) unless noted. In short, it runs like this:
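A ratiometric CCF4 readout (405 nm excitation; 460 and 530 nm emission) quantified AP-1-driven beta-lactamase in ME-180 cells after 5 h with compound and EC50 EGF; AC50 values were derived for activators and inhibitors.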

The target in assay [3] is Cytochrome P450 1A2 (Homo sapiens) (UniProt P05177). Kind of assay: p450-cyp1a2 (AID 410; calls by dose curve; note: potency is the fitted concentration of half-maximal effect;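 for activity change, negative = inhibition: -100% = full effect of reference inhibitor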). The settings on record: recombinant CYP1A2, luciferin-ME demethylation, luminescence; series mostly up to 57 µM. In short, it runs like this: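 20nM CYP1A2, 100uM Luciferin-ME (=Km), 100mM KPO4; cpd 10 min RT; +NADPH regen, 60 min RT; stop/detect 20 min; luminescence. Normalized to furafylline 57 uM = full inhibition.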

Assay [4] is described as follows: NFAT Signaling Pathway (AID 444).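 Note: carbachol stimulus at about its EC50 of 1 µM final; % is set by controls: 0 for no effect and ±100 for the full control effect.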 As to conditions: Jurkat NFAT-bla M1, carbachol, beta-lactamase ratio, 5 h; at 7.69 µM (top of the series) unless noted. The essentials: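 Jurkat cells carrying an NFAT-driven β-lactamase reporter and co-transfected muscarinic M1 receptor were treated with compound plus carbachol (1 uM final, an EC50 level) for 5 h at 37 °C. CCF4 loading followed for 1 h at RT; 460/530 nm ratio gave %activity.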

The nature of assay [5]: Stat Signaling Pathway (AID 446).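 Note: ME-180 cervical cancer cells given 40 pM IL-6 alongside compound; SIE-controlled beta-lactamase reporter measured as 460/530 nm FRET emission ratio; % is set by controls: 0 for no effect and ±100 for the full control effect.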 As to conditions: ME-180 SIE beta-lactamase reporter, IL-6 stimulated, 5 h; at 7.69 µM (top of the series) unless noted. The essentials:
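Overnight-plated ME-180 cells bearing a STAT Inducible Element beta-lactamase reporter; 5 h co-exposure to compound and 40 pM IL-6; values normalized to 300 pM IL-6 and 125 nM JAK inhibitor controls.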

In assay [6] the target is Glucocorticoid receptor (Homo sapiens) (UniProt P04150). Kind of assay: GR-GFP Redistribution (AID 450;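 active = compounds whose dose series gives a full or clear partial fitted curve of increased nuclear translocation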; note: potency is the fitted concentration of half-maximal effect). The settings on record: U2OS GR-GFP nuclear translocation, laser cytometry, 2 h.
Assay [7] shares this target. Briefly: GR-EFC Redistribution (AID 451; calls by dose curve; note: potency is the fitted concentration of half-maximal effect). As to conditions: CHO-K1 GR-EFC translocation, beta-gal luminescence, 2 h. The essentials:
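CHO-K1 cells stably expressing nuclear-localized β-gal enzyme acceptor and GR fused C-terminally to the enzyme donor fragment; ligand-driven nuclear translocation restores β-gal by complementation. Compounds titrated up to 46 uM final, 2 h at 37 °C; luminescence read.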

The target in assay [8] is Mitogen-activated protein kinase 10 (Mus musculus) (UniProt Q61831). Briefly: JNK3 AlphaScreen Assay (AID 530).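 Note: kinase came from lysate of stimulated human HepG2 cells; signal reports phosphorylation of biotinylated GST-cJun 1-79 at Ser73 with 10 µM ATP; % is set by controls: 0 for no effect and ±100 for the full control effect.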 The settings on record: JNK3 lysate, c-Jun phosphorylation; series mostly up to 57.1 µM. In short, it runs like this:
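Biotinylated GST-cJun(1-79) served as substrate for JNK3 in HepG2 lysates stimulated with IL-1beta and TNF-alpha. ATP was 10 uM final, pH 7.6. Ser73 phosphorylation was quantified by AlphaScreen (680 nm excitation).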
A general note: In Alpha technology, singlet oxygen from a donor bead excites a nearby acceptor bead.

The target in assay [9] is 3',5'-cyclic-AMP phosphodiesterase 4B (Homo sapiens) (UniProt Q07343). Kind of assay: qHTS Assay for Inhibitors of PDE-IV (AID 607; active = well fitted activation curve with a large enough effect in the main read-out, with a control signal flat, not every such curve was filed as active; note: % of control where 0% means no effect). The settings on record: HEK293 ACTOne CNG channel cells, membrane potential fluorescence; series mostly up to 22.9 µM. The essentials:
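Live HEK293 cells with a modified cyclic nucleotide-gated (CNG) channel report intracellular cAMP via membrane-potential dye fluorescence (ex 535/em 590 nm). Endogenous PDE-IV was targeted. Compounds were tested at up to 22.9 uM final; RO 20-1724 100 uM served as control.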

Assay [10] deals with Cytochrome P450 3A4 (Homo sapiens) (UniProt P08684). Briefly: qHTS Assay for Activators of Cytochrome P450 3A4 (AID 885; active = well fitted curve in the direction sought with a large enough effect; an effect the other way counts as inactive or inconclusive; note: nearly all actives have a fitted effect of over 65% in size). The settings on record: recombinant CYP3A4, Luciferin-PPXE luminescence, 60 min; series mostly up to 57.1 µM. In short, it runs like this:
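Using 20nM recombinant human CYP3A4 in potassium phosphate (200mM), substrate Luciferin-PPXE at 25uM, luminescent luciferin detection followed a 60-min RT NADPH reaction; data scaled to 57 uM ketoconazole.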
On the technique in general: Quantitative high-throughput screening tests each substance at several concentrations.

Assay [11] can be described thus: qHTS Assay for Identification of Small Molecule Agonists for Hypoxia Response Element Signaling Pathway (AID 914; active = well fitted activation curve with a large enough effect in the signal ratio, with a control signal flat, not every such curve was filed as active; the % refers to the signal ratio; note: % of control where 0% means no effect). As to conditions: ME-180 (cervical carcinoma) HRE-bla reporter, beta-lactamase ratio, CoCl2, 17 h; activation: active compounds read high. In short, it runs like this: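 AC50 values come from titration-series %Activity, taken as the 460/530nm ratio of CCF4 fluorescence (excitation 405nm). CellSensor HRE-bla ME-180 cells were treated 17 hours at 37 C with compound plus an EC50 level of CoCl2.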

Assay [12] in a line: Primary qHTS for small molecule stabilizers of the endoplasmic reticulum resident proteome: Secreted ER Calcium Modulated Protein (SERCaMP) assay (AID 1508630; active = well fitted curve in the direction sought with a large enough effect; an effect the other way counts as inactive or inconclusive; note: % is set by controls: 0 for no effect and ±100 for the full control effect). As to conditions: SH-SY5Y GLuc-SERCaMP (Gaussia luciferase released on ER calcium loss) secretion, thapsigargin, luminescence; series mostly up to 38.4 µM. In short, it runs like this: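 The SH-SY5Y reporter protocol was run at 3 concentrations up to 38.3 uM (primary) or 11 concentrations (follow-up): 16 h compound, 100 nM thapsigargin for 4 h, then extracellular luciferase luminescence.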

A number with no mark means an inactive call. Records with an inconclusive call do not appear. Calls of active or inactive are those of the source. Unless noted, calls come from the whole dose curve; as a rule, active = well fitted curve in either direction with a large enough effect (not every such curve was filed as active); inconclusive = small, poorly fitted or top-dose-only effect, or another doubt; inactive = flat fitted curve, though single readings scatter.

Chain of Lysosomal acid glucosylceramidase (Homo sapiens) (P04062 whole entry, looked up): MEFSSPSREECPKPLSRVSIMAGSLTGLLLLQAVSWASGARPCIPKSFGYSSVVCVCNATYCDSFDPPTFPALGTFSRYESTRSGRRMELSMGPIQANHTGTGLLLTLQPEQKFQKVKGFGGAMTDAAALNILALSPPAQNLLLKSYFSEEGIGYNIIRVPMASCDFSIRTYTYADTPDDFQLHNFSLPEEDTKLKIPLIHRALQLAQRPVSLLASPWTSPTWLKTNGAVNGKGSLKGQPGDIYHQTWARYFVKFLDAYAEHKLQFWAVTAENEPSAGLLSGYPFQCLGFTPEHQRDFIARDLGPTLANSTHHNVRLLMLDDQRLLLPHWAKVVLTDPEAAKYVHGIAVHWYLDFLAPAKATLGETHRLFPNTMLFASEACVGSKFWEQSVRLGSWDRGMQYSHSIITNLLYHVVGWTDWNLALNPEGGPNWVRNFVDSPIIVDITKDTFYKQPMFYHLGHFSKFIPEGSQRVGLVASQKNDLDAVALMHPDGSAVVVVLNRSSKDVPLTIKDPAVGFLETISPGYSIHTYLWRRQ
Chain of Glucocorticoid receptor (Homo sapiens) (P04150 whole entry, looked up): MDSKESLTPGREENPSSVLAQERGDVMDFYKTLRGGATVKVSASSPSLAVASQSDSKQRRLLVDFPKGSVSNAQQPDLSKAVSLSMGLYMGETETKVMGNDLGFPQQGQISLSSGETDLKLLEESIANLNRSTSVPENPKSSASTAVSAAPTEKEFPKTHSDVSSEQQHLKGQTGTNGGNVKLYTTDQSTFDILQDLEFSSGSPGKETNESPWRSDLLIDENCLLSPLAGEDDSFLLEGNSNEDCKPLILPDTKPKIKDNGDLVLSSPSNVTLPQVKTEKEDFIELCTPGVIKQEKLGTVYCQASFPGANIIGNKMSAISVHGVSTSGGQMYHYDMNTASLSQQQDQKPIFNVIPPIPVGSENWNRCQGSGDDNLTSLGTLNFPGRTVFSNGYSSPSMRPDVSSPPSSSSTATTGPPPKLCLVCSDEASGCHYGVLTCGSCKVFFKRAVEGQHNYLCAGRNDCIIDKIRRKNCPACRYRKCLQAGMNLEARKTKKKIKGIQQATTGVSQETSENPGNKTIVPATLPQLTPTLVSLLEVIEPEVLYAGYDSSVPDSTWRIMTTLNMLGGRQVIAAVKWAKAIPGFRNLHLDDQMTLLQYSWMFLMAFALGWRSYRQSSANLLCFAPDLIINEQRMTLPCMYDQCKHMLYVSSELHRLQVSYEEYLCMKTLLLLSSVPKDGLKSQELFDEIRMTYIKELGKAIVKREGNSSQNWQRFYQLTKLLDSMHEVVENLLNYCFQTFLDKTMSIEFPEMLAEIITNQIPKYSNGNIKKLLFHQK
Chain of 3',5'-cyclic-AMP phosphodiesterase 4B (Homo sapiens) (Q07343 whole entry, looked up): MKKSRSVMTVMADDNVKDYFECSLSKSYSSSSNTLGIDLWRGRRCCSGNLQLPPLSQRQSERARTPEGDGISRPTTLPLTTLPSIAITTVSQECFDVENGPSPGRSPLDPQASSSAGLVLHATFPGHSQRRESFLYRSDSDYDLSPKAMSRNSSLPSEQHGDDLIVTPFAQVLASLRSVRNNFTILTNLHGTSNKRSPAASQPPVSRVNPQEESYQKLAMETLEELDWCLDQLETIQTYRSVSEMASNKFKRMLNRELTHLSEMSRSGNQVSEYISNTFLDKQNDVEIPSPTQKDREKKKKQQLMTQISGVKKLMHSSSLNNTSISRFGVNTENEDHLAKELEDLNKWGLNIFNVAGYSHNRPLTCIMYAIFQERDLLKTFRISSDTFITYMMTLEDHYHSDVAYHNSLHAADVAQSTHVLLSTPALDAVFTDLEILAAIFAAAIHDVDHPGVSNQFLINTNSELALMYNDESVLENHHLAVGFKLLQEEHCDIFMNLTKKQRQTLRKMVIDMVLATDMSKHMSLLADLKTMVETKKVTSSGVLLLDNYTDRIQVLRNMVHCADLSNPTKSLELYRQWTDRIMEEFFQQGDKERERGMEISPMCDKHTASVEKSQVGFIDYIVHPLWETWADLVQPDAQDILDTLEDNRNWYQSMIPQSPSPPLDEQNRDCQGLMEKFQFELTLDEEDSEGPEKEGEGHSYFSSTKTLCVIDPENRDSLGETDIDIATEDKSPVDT
Chain of Cytochrome P450 1A2 (Homo sapiens) (P05177 whole entry, looked up): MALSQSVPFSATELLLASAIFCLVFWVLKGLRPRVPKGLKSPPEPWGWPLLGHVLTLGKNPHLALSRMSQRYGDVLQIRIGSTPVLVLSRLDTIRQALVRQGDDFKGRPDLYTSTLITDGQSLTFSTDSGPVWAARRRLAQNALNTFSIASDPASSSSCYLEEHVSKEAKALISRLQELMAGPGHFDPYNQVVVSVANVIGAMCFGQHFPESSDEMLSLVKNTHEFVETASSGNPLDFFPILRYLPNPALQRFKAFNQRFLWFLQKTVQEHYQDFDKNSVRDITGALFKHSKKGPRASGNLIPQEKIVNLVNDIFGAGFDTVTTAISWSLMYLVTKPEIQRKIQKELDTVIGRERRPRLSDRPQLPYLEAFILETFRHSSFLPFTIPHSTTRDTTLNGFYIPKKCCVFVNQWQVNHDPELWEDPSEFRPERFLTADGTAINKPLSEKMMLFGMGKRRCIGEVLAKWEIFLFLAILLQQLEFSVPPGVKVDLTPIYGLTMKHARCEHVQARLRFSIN
Chain of Cytochrome P450 3A4 (Homo sapiens) (P08684 whole entry, looked up): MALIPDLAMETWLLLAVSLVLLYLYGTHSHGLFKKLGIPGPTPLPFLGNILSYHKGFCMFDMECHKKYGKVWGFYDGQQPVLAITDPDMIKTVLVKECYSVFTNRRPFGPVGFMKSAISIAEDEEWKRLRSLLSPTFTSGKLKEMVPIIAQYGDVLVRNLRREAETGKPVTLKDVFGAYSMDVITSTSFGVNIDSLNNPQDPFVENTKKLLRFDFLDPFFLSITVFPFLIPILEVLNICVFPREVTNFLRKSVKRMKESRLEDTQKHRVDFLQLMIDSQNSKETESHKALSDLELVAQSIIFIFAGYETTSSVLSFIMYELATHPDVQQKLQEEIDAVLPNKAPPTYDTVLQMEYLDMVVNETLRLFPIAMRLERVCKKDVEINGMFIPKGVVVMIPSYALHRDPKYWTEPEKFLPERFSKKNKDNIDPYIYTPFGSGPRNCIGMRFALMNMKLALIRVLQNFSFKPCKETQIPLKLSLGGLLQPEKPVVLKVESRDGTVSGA

Turning to `COCCn1c(=O)c(-c2ccc(F)cc2)nc2cncnc21`, the Potency in assay [1] is over 11.4 µM; in [3] it was 0.501 µM (active); in [6], over 9.22 µM; in assay [7], over 46 µM. For the same compound, the figures for the activity change, negative = inhibition in [2] and in assay [4] were -7.99% and 1.81%, respectively. For the same compound, the activity, negative = inhibition in assay [5] was 2.35%. Besides, the Potency entry in assay [8], in [9] and in assay [10] was “inactive” throughout. Moreover, in assay [11], the activation was 3.14%. The outcome in assay [12] was inactive.
Regarding `COCC(=O)N1CCC2(CCCN(C(=O)Nc3cccc(C#N)c3)C2)CC1`, the Potency in assay [1] was over 11.4 µM; in [7], over 46 µM. The activity change, negative = inhibition is -3.42% in assay [2] and -3.66% in assay [4]. In addition, the Potency result in assay [3], in assay [8] and in assay [9] was “inactive” throughout. Besides, in [5], the activity, negative = inhibition is -1.02%. Also, the result in assay [12] was inactive.
As for `CC(C)NC(=O)N1CCC2(CC1)CCN(C(=O)c1cccn1C)CC2`, the values for the Potency in [1] and in assay [7] were over 11.4 µM and over 46 µM, respectively. In addition, the activity change, negative = inhibition is 15.2% in assay [2] and 7.13% in [4]. The Potency result in assay [3], in assay [8] and in [9] was “inactive” each time. The activity, negative = inhibition in [5] was 2.35%. Also, the result in [12] was inactive.
In the case of `O=c1c(-c2ccc(F)cc2)nc2cncnc2n1C1CC1`, the Potency in assay [1] is over 11.4 µM; in assay [3], 0.158 µM (active); in assay [7] it was over 46 µM. The activity change, negative = inhibition in [2] was -6.77%; in assay [4], 2.7%. Besides, the activity, negative = inhibition in assay [5] is -6.49%. Besides, the Potency entry in assay [8] was “inactive”. The outcome in assay [12] was inactive.
For the compound `COc1ccc(NC(=O)N2CC3(CCN(C(=O)c4cnccn4)CC3)C2)cc1`, the Potency was over 11.4 µM in assay [1] and over 46 µM in assay [7]. In addition, the activity change, negative = inhibition in assay [2] was 0.0652%; in assay [4] it was 15.4%. The Potency entry in assay [3], in [8] and in [9] was “inactive” each time. Besides, the activity, negative = inhibition in assay [5] was 4.6%. Besides, the result in assay [12] was inactive.
As for `O=C(c1csnn1)N1CCC2(CCN(Cc3nccs3)CC2)CC1`, the values for the Potency in assay [1] and in assay [7] were over 11.4 µM and over 46 µM, respectively. The activity change, negative = inhibition in assay [2] is -7.97%; in assay [4], -13.7%. Moreover, the Potency result in [3], in assay [8] and in [9] was “inactive” each time. The activity, negative = inhibition in assay [5] was -2.3%. Also, the result in [12] was inactive.
On to `COc1ccc(C(=O)N2CCC3(CCCN(C)C3)CC2)cc1`, for which the Potency in assay [1] is over 11.4 µM; in [7], over 46 µM. The activity change, negative = inhibition in assay [2] is 2.83%; in [4], 0.644%. Further, the Potency result in assay [3], in assay [8] and in assay [9] was “inactive” throughout. The activity, negative = inhibition in [5] was -7.5%. In addition, the result in assay [12] was inactive.
